# Bioassay records from PubChem.
# Many of the other results were omitted from the sample, so hits are more common in it than they were.
# HTT cytoprotect: protects HTT-Q103 PC12 cells, measured by ATP; PC12 HTT-Q103 induced, cytoprotection, ATP luminescence, 40 h; Potency, µM (series often up to 56.4 µM), usual class: activators; actives 0.14% (n = 230,000); further: nearly all actives have a fitted effect of over 45% in size
#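 Rat PC12, Q103 Htt exon1-GFP fusion, ecdysone promoter; tebufenozide inducer 100 nM final; compound titration; qHTS, 1500 cells/well; ATPlite luminescent read.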
# HttQ103 aggreg: inhibitors of mutant huntingtin aggregate formation in PC12 cells; PC12 HttQ103-GFP aggregates, Acumen cytometry, 40 h; Potency, µM (doses to about 46.1 µM), usual class: inhibitors; actives 1.1% (n = 220,000); further: nearly all actives have a fitted effect of over 60% in size
#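 Multiplexed with ATP-based cell death, this channel scores GFP aggregates in PC12 cells expressing inducible HTTex1-Q103-GFP. Induction used 100 nM tebufenozide; compounds were tested in concentration series.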
# PNC assembly inh: inhibitors of perinucleolar compartment assembly. PC3M PTB-GFP, PNC prevalence imaging, 16 h; active compounds read low. activity change (PNC), negative = inhibition, % at 10 µM. actives 3.1% (n = 140,000);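 active means readout at or below -70, meaning at least 70% loss of cells showing the perinucleolar compartment, a nuclear body marking cancer cells; inconclusive means readout between -30 and a set limit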
#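 Read-out is percentage of cells bearing a perinucleolar compartment, from automated 20x imaging of fixed, Hoechst-stained PC3M PTB-GFP cells. Cells were seeded 4 h, then exposed 16 h to compound (23 nl of library stock) in duplicate plates.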
# A number is an active result; 0 = inactive; ? = inconclusive; - = no result shown; [ ] = dose if it differs, or a comment. Unless noted, the call rests on the fitted dose curve; in most records, active means well fitted curve in the direction sought with a large enough effect; inconclusive means small, poorly fitted or top-dose-only effect, or another doubt; inactive means no such curve, though single readings can be large; an effect the other way counts as inactive or inconclusive.
SMILES,HTT cytoprotect,HttQ103 aggreg,PNC assembly inh
CN(C)CCCC1(c2ccc(F)cc2)OCc2cc(C#N)ccc21 (centres undefined),-,0,-114.6
Cc1c(NC(=O)COC(=O)c2cc(-c3ccc(-c4ccccc4)cc3)nc3ccccc23)c(=O)n(-c2ccccc2)n1C,0[10 µM],0,-113.0
Cc1onc(-c2ccccc2)c1C(=O)Nc1nc2c(s1)CCCC2,0,0,0
COc1ccc(NC(=S)NC(=O)/C=C/c2ccco2)cc1,0,0,-
O=C(NCc1ccco1)c1ccc(NC(=O)C2COc3ccccc3O2)cc1 (centres undefined),0,0,?
COc1ccc(-c2nnc(SC(C)C(=O)Nc3c(C)n(C)n(-c4ccccc4)c3=O)o2)cc1 (centres undefined),0,0,0
COc1ccc(CCNc2nc(-c3sc(N)nc3C)cs2)cc1OC,0,0,-108
Cc1ccc(NC(=S)NCCSc2ccc(Cl)cc2)cc1,0,?,-
COCn1c(-c2ccc(OC)cc2)nc2ccccc21,0[10 µM],0,0
CC(C)Sc1nnc(CNC(=O)C23CC4CC(CC(C4)C2)C3)n1Cc1ccccc1,0[10 µM],?,0
Cc1ccsc1C(=O)Nc1ccc(F)c([N+](=O)[O-])c1,0[10 µM],0,-81.0
Cc1ccc(-n2nnc3c(=O)n(CC(=O)OCc4ccccc4)cnc32)cc1,-,0.0028µM,0
Cc1cc(OC(=O)c2c(C)cc(O)cc2O)cc(O)c1C(=O)O,0,-,-
CSCCC1C(=O)OC2(C)CC(C)(C)NC(=S)N12 (centres undefined),0[10 µM],0,-100
CC(=O)c1cccc(NC(=O)Nc2cccs2)c1,0,12.6µM,0
O=C1/C(=C/c2ccco2)CCc2ccccc21,?,0,0
CCNC(=S)N1CCN(c2cccc(C(F)(F)F)c2)CC1,0[10 µM],0,0
CC(=O)N/C(=C/c1ccc2c(c1)OCO2)C(=O)O,0[10 µM],0[9.22 µM],-
O=C1CC(N2CCN(Cc3ccccc3)CC2)C(=O)N1 (centres undefined),0,0,-
COc1ccc(-n2nnnc2SCC(=O)Nc2ccccc2N2CCOCC2)cc1OC,0[10 µM],0[9.22 µM],-
CCN1CCN(Cc2ccc(NC(=O)c3ccc(C)c(NC(=O)c4nccnc4N)c3)cc2C(F)(F)F)CC1,0[10 µM],2.8µM,-
COCCOC(=O)c1[nH]c2c(c1C)C(=O)CC(c1ccc(F)cc1)C2 (centres undefined),0,0,?
COc1ccc(-c2nc3ccccc3n2Cc2ccc(C)cc2)cc1,0,?,-82.1
Cc1cccc(Nc2cc(=O)[nH]c(=O)[nH]2)c1C,0[10 µM],0,0
Cc1ccc(-c2nn(CC(=O)NCc3ccco3)c(=O)c3ccccc23)cc1,0[10 µM],0,-110.7
SMILES,HTT cytoprotect,HttQ103 aggreg,PNC assembly inh
O=C(Nc1ncccn1)C1CCCCC1,0[10 µM],0[9.22 µM],-
CC(C)Cc1ccc(/C=C/C(=O)N2CCCCC2)cc1,0,0,-
CN(C)S(=O)(=O)N1CCN(S(=O)(=O)c2ccc(F)cc2)CC1,0,0,?
COc1ccccc1NC(=O)CNS(=O)(=O)c1ccccc1,0[10 µM],0,0
COc1ccccc1-c1cc(-c2ccccc2)nc(SC(C(N)=O)c2ccccc2)c1C#N (centres undefined),0,11µM,0
CC1CNCCN1S(=O)(=O)c1cccc2cnccc12 (centres undefined),0,?,0
O=c1cc(-c2ccccc2)nc2nc(-c3ccco3)[nH]n12,0[0.074 µM],0,-117
CC(C)(C)NC(=O)C(c1ccc(I)cc1)N(CCN1CCOCC1)C(=O)CCCNC(=O)c1ccccc1 (centres undefined),0,-,-
CCOC(=O)N1CCN(Cc2c(F)cccc2F)CC1,0,0[9.22 µM],0
CCN(CC)CCNC(=O)C1CCC(=O)N(c2ccc(OC)cc2)C1c1ccc(F)cc1 (centres undefined),0,0,0
O=C(CSc1nc2c(sc3ccccc32)c(=O)n1Cc1ccccc1)NCC1CCCO1 (centres undefined),0,0[9.22 µM],0
O=S(=O)(CCc1ccccc1)c1nnnn1-c1ccc(F)cc1Br,0,-,-
Cc1ccc(C)c(S(=O)(=O)Nc2ccccc2C(=O)Nc2cc(C)on2)c1,0,10µM,0
COCC(C)NC(=O)c1oc2c(c1C)C1(CCC2)SCCS1 (centres undefined),-,0,0
CCOc1ccc(-n2c(Cc3cc(=O)[nH]c(=O)[nH]3)nnc2SCC(N)=O)cc1,0,0[9.22 µM],-84
CCCCOc1ccccc1NC(=O)c1scc2c1OCCO2,0,13µM,-
NCCCCCCCCCCN,0[1.9 µM],-,-
O=C(CN1CCCC1)Nc1ccccc1C(=O)c1ccccc1,0[10 µM],0[9.22 µM],-
COc1ccc(-c2csc(-c3cc4ccccc4oc3=N)n2)cc1,0[10 µM],0,-93.2
Cc1nc(NC(=O)CCl)sc1C(=O)N(C)C,0[10 µM],0[9.22 µM],-
Cc1ccc(S(=O)(=O)/N=C(\Nc2cc(C)on2)c2ccc(Cl)cc2)cc1,-,0,0
Cc1ccc(S(=O)(=O)N(C(=O)c2ccncc2)c2ccc3oc4c(c3c2)CCCC4)cc1[N+](=O)[O-],0[10 µM],?,0
CCOC(=O)c1c(C)[nH]c(C(=O)Cn2c(=O)c3c(ncn3CC)n(Cc3ccccc3)c2=O)c1C,0[10 µM],0,0
CS(=O)(=O)N1CCN(c2ccc(NC(=O)CSc3ccc(Cl)cc3)cc2)CC1,0,0,0
CCCn1c(SCC(=O)Nc2nnc(C(C)C)s2)nc2c1c(=O)n(C)c(=O)n2C,0[10 µM],0,0
SMILES,HTT cytoprotect,HttQ103 aggreg,PNC assembly inh
O=C(N/N=C/c1c[nH]c2ccccc12)c1cc(-c2ccc3ccccc3c2)n[nH]1,0[10 µM],0,-113
CS(=O)(=O)c1nc(-c2cccs2)cc(C(F)(F)F)n1,0,7.1µM,0
COCc1c(C(=O)OC)nnn1-c1ccccc1,0[10 µM],0,0
CCCCNC(=O)Nc1ccccc1C(=O)NCCC,0[10 µM],0,-100.0
Cc1ccc(/C(O)=C2/C(=O)C(=O)N(CCCn3ccnc3)C2c2cccnc2)cc1 (centres undefined),0,-,-
COc1ccc(/C=N/NC(=O)Cn2cnc3ccccc3c2=O)cc1,0[10 µM],0,0
CN1CCc2c(sc3c2C(=O)NC(c2ccc(-c4cccc(Cl)c4)o2)N3)C1 (centres undefined),0,0[9.22 µM],-
O=C(NCC1CCCO1)C1CCN(S(=O)(=O)Cc2ccccc2)CC1 (centres undefined),0[10 µM],0,-108
CCC1=C2CC[C@H]3C(=O)NC(=O)[C@H]3[C@H]2[C@@]2(Cc3ccccc3)C(=NCC(=O)OC)OC(=O)N2C1=O,0,0[9.22 µM],-
O=C(O)CSc1nnnn1C1CCCCC1,0[10 µM],0[9.22 µM],-
O=C(COc1ccc(C(=O)c2ccccc2)cc1)NCc1ccc(F)cc1,0[10 µM],0,-81
O=c1cc(-c2ccccc2)nc2nc(SCc3ccccc3)[nH]n12,0,0,?
CCOC(=O)OCC1OC(C#Cc2ccc(Br)cc2)C=CC1OC(=O)OCC (centres undefined),0[10 µM],-,-
Cc1cc(Cl)c(S(=O)(=O)Nc2ccon2)cc1OCC(=O)NC1CCCCC1,0[0.074 µM],0,?
O=C(N/N=C/c1c(F)cccc1Cl)c1ccc(Cn2cc(Br)cn2)o1,-,0,-113.8
Cc1c(C(=O)Nc2cc(S(=O)(=O)N3CCOCC3)ccc2N2CCOCC2)oc2ccccc12,0[10 µM],0,-
O=C(CCn1c(=O)oc2ccccc21)N(Cc1ccccc1)c1ccccc1,0[10 µM],0[9.22 µM],-
CC(=O)NCCCc1c[nH]c2ccc(Cl)cc12,0[0.074 µM],0,0
Cc1ccccc1-n1c(=O)cc(N2CCCCCC2)[nH]c1=O,0,0,0
